Assay results: PubChem BioAssay (NCI)
The panel holds about 83,000 compounds, 20% with a hit somewhere; the sample as a whole holds those more often.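 Note: values are percent growth. 100 is the growth of untreated cells, values between 100 and 0 indicate rising inhibition; between -100 and 0 indicates cell death.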 Values without a mark were called inactive. Calls of active or inactive are those of the source. The calls were made as follows: active = growth percent below 10; inactive = the rest.

Each compound was assayed on OVCAR-8 ovarian (assay: NCI-60 one-dose screen, 48 h (100 = growth as untreated, 0 = no growth, -100 = all killed)). Conditions: 10 µM unless noted.
`O=c1c2cc(Br)cc(Br)c2nc(-c2ccc(Cl)cc2)n1/N=C\c1ccccc1F` was tested, and the growth was 47%.
`O=C(O)CSc1ccc(NCc2oc(CO)cc(=O)c2O)cc1` showed a growth of 102%.
Compound `O=C(c1ccccc1)C1OC1C(=O)c1ccccc1` (stereo not drawn) has a growth of 25.4%.
Work on `CS(=O)(=O)c1ccc(C(=O)Nc2ccc(Cl)c(-c3ccccn3)c2)c(Cl)c1` yielded a growth of 23.3%.
With `COc1ccccc1/C=N\Nc1ccc([N+](=O)[O-])cn1` the growth was 106%.
Compound `CCN1C(=O)N(CC)C2C1N=C(SC)N2/N=C/C=C/c1ccccc1OC` (stereo not drawn) has a growth of 10.9%.
`O=C(c1ccccc1)C(CCc1ccccn1)CCc1ccccn1` was tested, and the growth was 109%.
With `C=C[C@H]1CCC/C=C/[C@@H]2C[C@H](O)C[C@H]2[C@H](O)/C=C/C(=O)O1` the growth was 2.59% (active).
For `CCN1C(=O)N(CC)C2C1NC(=O)N2/N=C/C=C/c1ccccc1` (stereo not drawn), the growth was 60.5%.
Compound `O=[N+]([O-])c1ccc(N/N=C/c2ccccc2O)nc1` has a growth of 24.3%.
Work on `C#CCNc1nc(NCCNC(=O)CCl)nc(N(C)CCCCc2ccccc2)n1` yielded a growth of 101%.
`O=S1(=O)NCCCN1CCNc1nccc(-c2c(-c3cccc(O)c3)nc3sccn23)n1` showed a growth of 83%.
For `OC(CCCCCCCCC(O)CN1CCc2ccccc2C1)CN1CCc2ccccc2C1` (stereo not drawn), the growth was 104%.
`CCCCCCCCCCCCNC(=O)N[C@H](C(=O)N[C@H]1/C=C/CCNC(=O)/C=C/[C@H](C)NC1=O)C(C)C` gave a growth of 11.5%.
With `COc1ccccc1-[n+]1cc(-c2ccc(-c3ccccc3)cc2)n2c1CCCCC2` the growth was 2.74% (active).
In the case of `O=C(CCl)N1c2ccccc2Oc2ccc3ccccc3c21`, the growth was -35.5% (active).
`C=C(c1ccc(C(=O)NCCCn2ccnc2)cc1)c1cc2c(cc1C)C(C)(C)CCC2(C)C` showed a growth of 40%.
With `COc1cc(CN2CCC(N3CCCC3=O)c3ccccc32)cc(OC)c1OC` (stereo not drawn) the growth was 84.2%.
Work on `CC(=O)Nc1ccc(/C=N/N2CCCCCC2)cc1` yielded a growth of 101%.
`CCCCc1nc(Cl)c(C2CC(c3ccc(S(N)(=O)=O)cc3)=NN2c2cc(Cl)cc(Cl)c2)[nH]1` (stereo not drawn) showed a growth of 47.1%.
Compound `O=C1NN(C(=O)c2ccccc2)C(c2ccc(Cl)c(Cl)c2)=C/C1=C\c1ccccc1[N+](=O)[O-]` has a growth of 30.3% [6.75 µM].
Compound `O=C(NNC(=O)c1cccc(Cl)c1)c1ccccc1` has a growth of 106%.
Work on `Cc1c(C(N)=O)sc2ncn(CC(=O)NN=C3CCCCC3)c(=O)c12` yielded a growth of 110%.
`Clc1cc(Cl)cc(-c2cnc3nonc3n2)c1` was tested, and the growth was 94.2%.
With `CCOC(=O)Cn1c(-c2nonc2NC(=O)c2ccccc2F)nc2ccccc21` the growth was 38.8%.
`COc1ccc(C(=O)O)cc1.[Ag]` gave a growth of 105%.
Compound `COc1cccc(C2C(C#N)=C(N)Oc3cc4c(cc32)OCO4)c1` (stereo not drawn) has a growth of 24.9%.
`C=CCOC(=O)C1=C(C)NC2=C(C(=O)CCC2)C1c1ccc(F)cc1` (stereo not drawn) was tested, and the growth was 97%.
`COc1cc(CN(c2ccc(C)cc2)C2OC(=O)c3ccccc32)cc(OC)c1OC` (stereo not drawn) gave a growth of 50.1%.
For `CN1C(=O)C(C(=O)/C=C/c2ccccc2C(=O)O)C(=O)N(C)C1=O`, the growth was 102%.
In the case of `CC1(C)OC2OC3C(CN)OC(c4ccccc4)OC3C2O1` (stereo not drawn), the growth was 103%.
With `O=S(=O)(Cc1ccc(Cl)cc1Cl)c1ccc(Cl)cc1` the growth was 31.9%.
`COC(=O)OC1C(O[C@H]2C[C@H]3[C@@H]4CC=C5C[C@@H](O)CC[C@]5(C)[C@H]4CC[C@]3(C)[C@H]2[C@H](C)C(=O)CCC(C)C)OCC(O)C1OC1OCC(O)C(O)C1OC(=O)c1ccc(OC)cc1` (stereo partly drawn) gave a growth of 26.8%.
`CC(C)c1ccc2c(c1)CCC1C2CCCC1(C)NCc1ccccc1` (stereo not drawn) gave a growth of 91.5%.
Compound `CC(=O)C1CCC2C3CC(C)=C4CC(O)CCC4(C)C3CCC12C` (stereo not drawn) has a growth of 106%.
`CC(CN1CCN(CC(C)Nc2ccnc3cc(Cl)ccc23)CC1)Nc1ccnc2cc(Cl)ccc12` (stereo not drawn) was tested, and the growth was 6.74% (active).
In the case of `C=CCOC(=O)C1=C(C)NC2=C(C(=O)CC(C)(C)C2)C1c1ccc(OC)cc1` (stereo not drawn), the growth was 93%.
Work on `CCCCCCCC/C=C/CCCCCCCC1=NC(C)(C)CN1c1ccccc1` yielded a growth of 87.3%.
Compound `COc1ccc2c(c1)N(Cc1ccc(Cl)cc1)CCC2N1CCCC1=O` (stereo not drawn) has a growth of 50%.

These compounds were tested on OVCAR-5 ovarian in the same assay as above. Conditions: 10 µM unless noted.
`O=c1c2cc(Br)cc(Br)c2nc(-c2ccc(Cl)cc2)n1/N=C\c1ccccc1F` showed a growth of 64.8%.
In the case of `O=C(O)CSc1ccc(NCc2oc(CO)cc(=O)c2O)cc1`, the growth was 102%.
Compound `O=C(c1ccccc1)C1OC1C(=O)c1ccccc1` (stereo not drawn) has a growth of 30.2%.
For `CS(=O)(=O)c1ccc(C(=O)Nc2ccc(Cl)c(-c3ccccn3)c2)c(Cl)c1`, the growth was 33.6%.
`COc1ccccc1/C=N\Nc1ccc([N+](=O)[O-])cn1` gave a growth of 108%.
For `CCN1C(=O)N(CC)C2C1N=C(SC)N2/N=C/C=C/c1ccccc1OC` (stereo not drawn), the growth was 37.2%.
`O=C(c1ccccc1)C(CCc1ccccn1)CCc1ccccn1` showed a growth of 99.6%.
With `C=C[C@H]1CCC/C=C/[C@@H]2C[C@H](O)C[C@H]2[C@H](O)/C=C/C(=O)O1` the growth was 13.4%.
In the case of `CCN1C(=O)N(CC)C2C1NC(=O)N2/N=C/C=C/c1ccccc1` (stereo not drawn), the growth was 80.1%.
`O=[N+]([O-])c1ccc(N/N=C/c2ccccc2O)nc1` was tested, and the growth was 60.9%.
`C#CCNc1nc(NCCNC(=O)CCl)nc(N(C)CCCCc2ccccc2)n1` was tested, and the growth was 109%.
For `O=S1(=O)NCCCN1CCNc1nccc(-c2c(-c3cccc(O)c3)nc3sccn23)n1`, the growth was 108%.
Compound `OC(CCCCCCCCC(O)CN1CCc2ccccc2C1)CN1CCc2ccccc2C1` (stereo not drawn) has a growth of 102%.
With `CCCCCCCCCCCCNC(=O)N[C@H](C(=O)N[C@H]1/C=C/CCNC(=O)/C=C/[C@H](C)NC1=O)C(C)C` the growth was -83.7% (active).
In the case of `COc1ccccc1-[n+]1cc(-c2ccc(-c3ccccc3)cc2)n2c1CCCCC2`, the growth was 18.4%.
For `O=C(CCl)N1c2ccccc2Oc2ccc3ccccc3c21`, the growth was 22.4%.
Work on `C=C(c1ccc(C(=O)NCCCn2ccnc2)cc1)c1cc2c(cc1C)C(C)(C)CCC2(C)C` yielded a growth of 33.3%.
With `COc1cc(CN2CCC(N3CCCC3=O)c3ccccc32)cc(OC)c1OC` (stereo not drawn) the growth was 103%.
`CC(=O)Nc1ccc(/C=N/N2CCCCCC2)cc1` gave a growth of 96.7%.
For `CCCCc1nc(Cl)c(C2CC(c3ccc(S(N)(=O)=O)cc3)=NN2c2cc(Cl)cc(Cl)c2)[nH]1` (stereo not drawn), the growth was 65.7%.
`O=C1NN(C(=O)c2ccccc2)C(c2ccc(Cl)c(Cl)c2)=C/C1=C\c1ccccc1[N+](=O)[O-]` was tested, and the growth was -18.6% [6.75 µM] (active).
Work on `O=C(NNC(=O)c1cccc(Cl)c1)c1ccccc1` yielded a growth of 103%.
For `Cc1c(C(N)=O)sc2ncn(CC(=O)NN=C3CCCCC3)c(=O)c12`, the growth was 104%.
`Clc1cc(Cl)cc(-c2cnc3nonc3n2)c1` gave a growth of 93.7%.
For `CCOC(=O)Cn1c(-c2nonc2NC(=O)c2ccccc2F)nc2ccccc21`, the growth was 75%.
With `COc1ccc(C(=O)O)cc1.[Ag]` the growth was 104%.
`COc1cccc(C2C(C#N)=C(N)Oc3cc4c(cc32)OCO4)c1` (stereo not drawn) showed a growth of 31.1%.
With `C=CCOC(=O)C1=C(C)NC2=C(C(=O)CCC2)C1c1ccc(F)cc1` (stereo not drawn) the growth was 98%.
For `COc1cc(CN(c2ccc(C)cc2)C2OC(=O)c3ccccc32)cc(OC)c1OC` (stereo not drawn), the growth was 40.3%.
`CN1C(=O)C(C(=O)/C=C/c2ccccc2C(=O)O)C(=O)N(C)C1=O` was tested, and the growth was 104%.
With `CC1(C)OC2OC3C(CN)OC(c4ccccc4)OC3C2O1` (stereo not drawn) the growth was 104%.
`O=S(=O)(Cc1ccc(Cl)cc1Cl)c1ccc(Cl)cc1` gave a growth of 53.9%.
`COC(=O)OC1C(O[C@H]2C[C@H]3[C@@H]4CC=C5C[C@@H](O)CC[C@]5(C)[C@H]4CC[C@]3(C)[C@H]2[C@H](C)C(=O)CCC(C)C)OCC(O)C1OC1OCC(O)C(O)C1OC(=O)c1ccc(OC)cc1` (stereo partly drawn) showed a growth of 31.2%.
In the case of `CC(C)c1ccc2c(c1)CCC1C2CCCC1(C)NCc1ccccc1` (stereo not drawn), the growth was 53.5%.
Compound `CC(=O)C1CCC2C3CC(C)=C4CC(O)CCC4(C)C3CCC12C` (stereo not drawn) has a growth of 112%.
`CC(CN1CCN(CC(C)Nc2ccnc3cc(Cl)ccc23)CC1)Nc1ccnc2cc(Cl)ccc12` (stereo not drawn) gave a growth of 57.2%.
`C=CCOC(=O)C1=C(C)NC2=C(C(=O)CC(C)(C)C2)C1c1ccc(OC)cc1` (stereo not drawn) showed a growth of 107%.
`CCCCCCCC/C=C/CCCCCCCC1=NC(C)(C)CN1c1ccccc1` was tested, and the growth was 113%.
Work on `COc1ccc2c(c1)N(Cc1ccc(Cl)cc1)CCC2N1CCCC1=O` (stereo not drawn) yielded a growth of 66%.
